Experimental data taken from PubChem BioAssay AID2540 (Sanford-Burnham Center for Chemical Genomics, 2010).
Out of some 330,000 compounds screened, about 4,100 (1.2%) were called active. Only a selection was taken, and actives are over-represented in it overall. A number with no mark means an inactive call. Rule as the data show it: active = inhibition above about 50%; inactive = the rest.

Molecular target: Sentrin-specific protease 8 (Homo sapiens) (UniProt Q96LD8)
Assay: SENP8 protease inhibitors, primary screen, biochemical, luminescence (AID 2540)
Settings: purified SENP8, Z-RLRGG-aminoluciferin cleavage, at 10 µM, stronger effect = higher value

Sequence of Sentrin-specific protease 8 (Homo sapiens) (Q96LD8 whole entry, looked up): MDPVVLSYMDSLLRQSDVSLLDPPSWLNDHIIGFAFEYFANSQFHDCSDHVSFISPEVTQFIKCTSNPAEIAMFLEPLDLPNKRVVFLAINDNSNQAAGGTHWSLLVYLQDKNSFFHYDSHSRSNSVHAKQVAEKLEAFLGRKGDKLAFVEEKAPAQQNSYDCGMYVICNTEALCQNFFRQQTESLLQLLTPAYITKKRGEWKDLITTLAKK

Compound	inhibition
Cc1cccnc1CCNC(=O)C1CCC(=O)N(Cc2cccc(F)c2)C1 (stereo not drawn)	-1.77%
Cc1ccc(-c2nc(CSCC(=O)NC3CCN(Cc4ccccc4)CC3)c(C)o2)cc1	-1.87%
O=S(=O)(c1cccs1)N1CCc2ccccc2C1	-2.48%
CCc1ccc2nc(Nc3ncc(C(C)=O)c(C)n3)nc(C)c2c1	-7.29%
COc1cc2ccccc2cc1C(=O)Nc1nc(C)c(C(C)=O)s1	-0.787%
CCN1C(=O)C(C(=O)NC(C)c2ccccc2)C2CC1(C)Oc1ccccc12 (stereo not drawn)	7.17%
Cn1c(Cn2nnc3ccccc32)nnc1SCC(=O)c1ccccc1F	0%
COc1ccc(/C=N/NC(=O)c2cc(-c3cccc(C)c3)nc3ccccc23)cc1O	10.3%
Cc1ccc(N2CC(C(=O)Nc3cc(Cl)ccc3-n3cncn3)CC2=O)cc1 (stereo not drawn)	10.6%
O=C(/C=C/NCc1ccc(F)cc1)c1ccccc1	-2.04%
Cc1cc(Nc2cc(N3CCN(C)CC3)nc(Sc3ccc(NC(=O)C4CC4)cc3)n2)n[nH]1	-3.96%
COc1ccc(N=C(C)c2sc3ccccc3c2O)cc1	74% (active)
O=C(N/N=C/c1ccc(OC(=O)c2ccccc2Cl)cc1)c1ccc(O)cc1	1.64%
CN1CC(c2ccccc2)C2(COc3ccccc3C2=O)C12C(=O)Nc1ccccc12 (stereo not drawn)	0.36%
Cc1ccc(S(=O)(=O)N2CCCCC2)cc1C(=O)N1CCN(CCO)CC1	4.2%
Cc1ccc(C(=O)NNC(=O)c2ccc3c(c2)OCCO3)cc1	5.52%
CSC1=N/C(=C\C=C\c2cccs2)C(=O)S1	53.6% (active)
Cc1cc(NC(=O)c2ccc(F)cc2)ccc1NC(=O)c1ccco1	55.5% (active)
Cc1ccccc1-n1nnc2c(=O)oc3ccccc3c21	-6.33%
Cc1nonc1C(=O)N/N=C/c1ccc(O)cc1	97.5% (active)
CC(C)Cn1c(SCC(=O)Nc2ccc(Cl)cc2F)nc(O)cc1=O	0.222%
COc1ccc(C2=NN(c3nc4ccccc4s3)C(=O)C2)cc1	10.1%
CC(C)C(=O)Nc1ccc(C(=O)NNC(=O)c2cccs2)cc1	-0.29%
Cc1ccc(/C=C2/SC(=S)N(CCC(=O)NCCCN3CCOCC3)C2=O)cc1	-1.52%

Compound	inhibition
Cc1[nH]n(C(N)=S)c(=O)c1N=Nc1ccc(Cl)cc1Cl	95.6% (active)
Cc1cc(N/C=C\C(=O)c2ccc(Cl)c(Cl)c2)no1	-16.9%
COc1cc(C(=O)OCc2ccc([N+](=O)[O-])cc2)cc(OC)c1OC	15.6%
CCC(C(=O)Nc1ncccn1)(C(F)(F)F)C(F)(F)F	2.16%
COc1ccc(-n2ncc3c(SCC(=O)NNC(C)=O)ncnc32)cc1	53.4% (active)
COc1ccccc1CCNS(=O)(=O)c1cc2c3c(c1)C(C)C(=O)N3CCC2 (stereo not drawn)	-8.53%
COc1ccc(N(Cc2ccc(N(C)C)cc2)C(=O)c2ccc(S(C)(=O)=O)cc2)cc1	7.56%
Cc1ccc(-n2[nH]c(C)c(/C=N/NC(=O)c3cccc([N+](=O)[O-])c3)c2=O)cc1C	-5.78%
COc1ccc2c(c1)C=CC1(O2)N(CCO)c2ccccc2C1(C)C (stereo not drawn)	0.788%
COc1ccc(C(=O)Nc2ccc3c(c2)OCO3)cc1OC	77.5% (active)
COc1cccc(-c2nnc(SCCOc3ccc4c(C)cc(=O)oc4c3)o2)c1	1.03%
N/C(=N\OC(=O)CC1CCCCC1)c1ccccc1	18.2%
CC(=O)c1ccccc1NC(=O)CC1(CC(=O)O)CCCCC1	1.06%
CCOc1ccc(NC(=O)C/C(C)=N/NC(=O)Cc2cccs2)cc1	-7.21%
CC(C)CCN1C(=O)c2ccc(C(=O)Nc3cccc(S(N)(=O)=O)c3)cc2C1=O	-8.58%
CCCNC(=O)COc1coc(CN2CCN(Cc3ccccc3)CC2)cc1=O	-2.92%
Cc1cccc(C(=O)Nc2nnc(S(=O)(=O)N3CCCCCC3)s2)c1	18.3%
O=C(O)/C=C/c1ccc2c(c1)OCCO2	1.06%
CC(C)n1cnc2c(NCc3ccccc3)cc(N[C@@H](CO)Cc3ccccc3)cc21	72.8% (active)
C[C@@H]1CC[C@]2(O[C@@H](CCO)C[C@H](O)[C@H]2O)O1	1.7%
c1ccc(-c2cc(-c3ccccc3)[nH]n2)cc1	58.4% (active)
CN1CCN(C2Cc3ccc(Cl)cc3Sc3ccc(F)cc32)CC1 (stereo not drawn)	-10.9%
Cc1ccc2nc(-c3ccc(Br)cc3)cn2c1	74.4% (active)
CCOc1ccc(C(O)Cc2nc3ccccc3n2C)cc1 (stereo not drawn)	1.07%
